Assay [1] in a line: qHTS of pediatric cancer cell lines to identify multiple opportunities for drug repurposing: Primary screen for TC32 cells (AID 1347089). Note: nearly all actives have a fitted effect of over 60% in size. Put shortly:
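Measured quantity: luminescence from CellTiter-Glo, reflecting metabolically active TC32 cells following 48 h of compound. Curves came straight from multi-point titrations, with 8 or 11 points in primary and 11 in confirmatory screening.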
(In general: qHTS replaces the single test concentration by a dilution series.)

Assay [2] in a line: qHTS of pediatric cancer cell lines to identify multiple opportunities for drug repurposing: Primary screen for DAOY cells (AID 1347090). Note: nearly all actives have a fitted effect of over 55% in size. Note: potency is the fitted concentration of half-maximal effect. The gist of the method:
(§1)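 Eight- or eleven-point concentration series, 48 h treatment at 37 degrees C in growth media; readout CellTiter-Glo luminescence. Potency and efficacy were taken from the concentration-response curves.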

A short description of assay [3]: qHTS of pediatric cancer cell lines to identify multiple opportunities for drug repurposing: Primary screen for SJ-GBM2 cells (AID 1347091). Note: potency is the fitted concentration of half-maximal effect. Put shortly:
as §1

A short description of assay [4]: qHTS of pediatric cancer cell lines to identify multiple opportunities for drug repurposing: Primary screen for SK-N-MC cells (AID 1347093). Note: potency is the fitted concentration of half-maximal effect. Put shortly: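 Metabolically active cells were quantified by ATP-dependent luminescence (CellTiter-Glo, 15 min at room temperature) following 48 h treatment. Cells had been plated at 500-1,000 per well and settled for 5 h beforehand.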

Assay [5] can be described thus: qHTS of pediatric cancer cell lines to identify multiple opportunities for drug repurposing: Primary screen for BT-37 cells (AID 1347094). Note: potency is the fitted concentration of half-maximal effect. Put shortly:
(§2)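 Cells seeded at 500-1,000 cells/well in growth media, rested 5 hours at 37 degrees C, 5% CO2, then dosed; MIPE compounds at 11-point (from 0.78 nM) and NPC at 8-point (from 0.59 nM) final concentrations. Viability by CellTiter-Glo luminescence after 48 hours.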

The nature of assay [6]: qHTS of pediatric cancer cell lines to identify multiple opportunities for drug repurposing: Primary screen for NB-EBc1 cells (AID 1347095). Note: potency is the fitted concentration of half-maximal effect. Put shortly:
as §2

Assay [7] is described as follows: qHTS of pediatric cancer cell lines to identify multiple opportunities for drug repurposing: Primary screen for U-2 OS cells (AID 1347096). Note: nearly all actives have a fitted effect of over 50% in size. Put shortly: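 Cells (500-1,000/well) in growth media were settled 5 h at 37 degrees C, then given compounds for 48 h. Viability was read as CellTiter-Glo luminescence. Primary runs used MIPE at 11 points (0.78 nM-46 µM) and NPC at 8 points (0.59 nM-46 µM); follow-ups used 11 points.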

The nature of assay [8]: qHTS of pediatric cancer cell lines to identify multiple opportunities for drug repurposing: Primary screen for A673 cells (AID 1347092). Note: nearly all actives have a fitted effect of over 45% in size. Note: potency is the fitted concentration of half-maximal effect. Put shortly:
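Cells are plated, rested 5 h, dosed by pintool, incubated 48 h, then lysed with CellTiter-Glo and read by luminescence. DMSO is the neutral control; bortezomib at 2.3 uM final is the positive control.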

Records with an inconclusive call do not appear. The source made the active and inactive calls. Calls come from the whole dose curve; as a rule, active = well fitted curve in the direction sought with a large enough effect; inconclusive = small, poorly fitted or top-dose-only effect, or another doubt; inactive = no such curve, though single readings can be large; an effect the other way counts as inactive or inconclusive.

As for `C[C@]12CCC3=C4CCC(=O)C=C4CC[C@@H]3[C@H]1CC[C@@]2(O)CC#N`, the Potency result in assay [1], in assay [2], in assay [3], in assay [4], in assay [5] and in assay [6] was “inactive” each time. Further, the Potency entry in assay [7] was “inactive”.
Turning to `CCC(c1ccc(O)cc1)C(CC)c1ccc(O)cc1` (stereo not drawn), the Potency entry in assay [1] and in assay [3] was “inactive” in each case. Moreover, the Potency in assay [2] is 0.59 µM (active); in assay [4] it was 1.05 µM (active).
For `OC(c1cc(C(F)(F)F)nc2c(C(F)(F)F)cccc12)C1CCCCN1` (stereo not drawn), the Potency result in assay [1], in assay [2] and in assay [6] was “inactive” each time. Further, the Potency in assay [8] is 18.7 µM (active).
As to `CN1c2ccccc2C(=O)N2CCc3c([nH]c4ccccc34)C21` (stereo not drawn), the Potency entry in assay [1], in assay [2], in assay [3], in assay [5], in assay [6] and in assay [7] was “inactive” each time.
For `Nc1[nH]nc2nnc(-c3c(-c4ccccc4)nn4ccccc34)cc12`, in assay [1], the Potency entry is “inactive”. In addition, the Potency was 2.96 µM (active) in assay [2]; 1.48 µM (active) in assay [8]; 0.0332 µM (active) in assay [4]; 2.73 µM (active) in assay [5]; 3.32 µM (active) in assay [6].
Regarding `CNC(=O)c1ccc2c(C(=Nc3cccc(CN(C)C)c3)c3ccccc3)c(O)[nH]c2c1`, the Potency result in assay [1], in assay [2] and in assay [7] was “inactive” each time. Moreover, the Potency was 11.8 µM (active) in assay [8] and 23.5 µM (active) in assay [4].
`C[C@@H]1CCO[C@H]2Cn3cc(C(=O)NCc4ccc(F)cc4F)c(=O)c(O)c3C(=O)N12`: the Potency entry in assay [1], in assay [2], in assay [8] and in assay [4] was “inactive” throughout.
Turning to `Cc1cn([C@@H]2C[C@@H](O)[C@H](CO)O2)c(=O)[nH]c1=O`, the Potency result in assay [1], in assay [2], in assay [3], in assay [5], in assay [6] and in assay [7] was “inactive” each time.
Turning to `CCOC(=O)[C@@H](N)CCC(=O)N[C@@H](CSCc1ccccc1)C(=O)N[C@@H](C(=O)OCC)c1ccccc1`, the Potency entry in assay [1], in assay [2], in assay [3], in assay [5], in assay [6] and in assay [7] was “inactive” throughout.
For the compound `Cn1cc(-c2ccc3nnc(Sc4ccc5ncccc5c4)n3n2)cn1`, the Potency result in assay [1], in assay [5], in assay [6] and in assay [7] was “inactive” each time. The Potency in assay [2] is 11.8 µM (active); in assay [3] it was 0.0118 µM (active).
As to `CCOC(=O)c1c(CSc2ccccc2)n(C)c2cc(Br)c(O)c(CN(C)C)c12`, the Potency entry in assay [1], in assay [2], in assay [8], in assay [6] and in assay [7] was “inactive” in each case.
On to `CN1CCN(c2cccc(Nc3nc4c(-c5ccc(S(C)(=O)=O)cc5)cccn4n3)c2)CC1`, for which the Potency entry in assay [1], in assay [2] and in assay [7] was “inactive” each time. Further, the Potency in assay [8] is 9.35 µM (active).
Consider `COc1ccc2c(c1)c(C1=C(c3c[nH]c4ccccc34)C(=O)NC1=O)cn2CCCN(C)C`, for which the Potency entry in assay [1], in assay [2] and in assay [7] was “inactive” each time. Moreover, the values for the Potency in assay [8] and in assay [6] were 23.5 µM (active) and 20.9 µM (active), respectively.
As to `CN1CCN(c2ncc(-c3cc(Cl)cc(Cl)c3Cl)c(N)n2)CC1`, the Potency result in assay [1], in assay [2] and in assay [7] was “inactive” each time. The figures for the Potency in assay [8], in assay [4] and in assay [5] were 2.35 µM (active), 10.5 µM (active) and 3.06 µM (active), respectively.
In the case of `CC(NCCc1ccc(O)cc1)C(O)c1ccc(O)cc1` (stereo not drawn), the Potency entry in assay [1], in assay [2], in assay [3], in assay [5], in assay [6] and in assay [7] was “inactive” in each case.
With `Cc1cc(NC(=O)Nc2ccc(N(C)C)cc2)c2cc(F)cc(F)c2n1`, the Potency entry in assay [1], in assay [2], in assay [8], in assay [4], in assay [5] and in assay [7] was “inactive” in each case.
With `CC(C)(O)CC(=O)NCCn1ccc2ncnc(Nc3ccc(Oc4cccc(C(F)(F)F)c4)c(Cl)c3)c21`, the Potency result in assay [1] and in assay [7] was “inactive” each time. The Potency was 0.469 µM (active) in assay [2], 0.372 µM (active) in assay [8], 0.743 µM (active) in assay [4] and 24.3 µM (active) in assay [5].
Take `O=C(CO)N1CCC(c2[nH]nc(-c3ccc(Cl)cc3)c2-c2ccncn2)CC1`: the Potency entry in assay [1], in assay [2], in assay [8], in assay [4], in assay [6] and in assay [7] was “inactive” each time.
As for `CCNC(=O)Nc1ccc(Oc2ncnc(N)c2C=NOC)cc1Cl`, the Potency entry in assay [1], in assay [2], in assay [5] and in assay [7] was “inactive” in each case. Moreover, the Potency in assay [3] was 5.26 µM (active).
For the compound `O=C1CCCC(=O)C1C(=O)c1ccc(C(F)(F)F)cc1[N+](=O)[O-]`, the Potency result in assay [1], in assay [2], in assay [3], in assay [6] and in assay [7] was “inactive” throughout.
For the compound `CCOC(=O)N1CCN([N+]([O-])=NOc2cc(ON=[N+]([O-])N3CCN(C(=O)OCC)CC3)c([N+](=O)[O-])cc2[N+](=O)[O-])CC1`, the Potency entry in assay [1], in assay [2], in assay [5] and in assay [7] was “inactive” each time. The values for the Potency in assay [3] and in assay [6] were 14.8 µM (active) and 5.9 µM (active), respectively.
`NC(=O)c1ccc(N(C(N)=O)c2c(F)cccc2F)nc1-c1ccc(F)cc1F`: the Potency entry in assay [1], in assay [3], in assay [5] and in assay [7] was “inactive” in each case. Also, the Potency in assay [2] is 14.8 µM (active).
`O=C1C(c2c(O)[nH]c3ccccc23)=Nc2ccccc21`: the Potency result in assay [1] and in assay [7] was “inactive” in each case. Also, the Potency in assay [2] was 0.59 µM (active); in assay [8] it was 0.59 µM (active); in assay [4], 0.118 µM (active).
Consider `N#CC(c1ccc(Cl)cc1)c1c(Cl)cc(-n2ncc(=O)[nH]c2=O)cc1Cl` (stereo not drawn), for which the Potency entry in assay [1] was “inactive”. For the same compound, the figures for the Potency in assay [2], in assay [3] and in assay [6] were 9.35 µM (active), 23.5 µM (active) and 8.33 µM (active), respectively.

These data come from PubChem BioAssay (NCATS).
